Mtb MbtI inh: inhibitors of Mycobacterium tuberculosis siderophore enzyme MbtI; P9WFX0; purified MbtI enzyme, fluorescence intensity read-out; inhibition, % (concentration not given with the values); 0.89% of 100,000 active; in the data active means inhibition mostly above about 56%, no sharp cut-off; inactive means mostly below about 77%
Target sequence (P9WFX0 whole entry, looked up): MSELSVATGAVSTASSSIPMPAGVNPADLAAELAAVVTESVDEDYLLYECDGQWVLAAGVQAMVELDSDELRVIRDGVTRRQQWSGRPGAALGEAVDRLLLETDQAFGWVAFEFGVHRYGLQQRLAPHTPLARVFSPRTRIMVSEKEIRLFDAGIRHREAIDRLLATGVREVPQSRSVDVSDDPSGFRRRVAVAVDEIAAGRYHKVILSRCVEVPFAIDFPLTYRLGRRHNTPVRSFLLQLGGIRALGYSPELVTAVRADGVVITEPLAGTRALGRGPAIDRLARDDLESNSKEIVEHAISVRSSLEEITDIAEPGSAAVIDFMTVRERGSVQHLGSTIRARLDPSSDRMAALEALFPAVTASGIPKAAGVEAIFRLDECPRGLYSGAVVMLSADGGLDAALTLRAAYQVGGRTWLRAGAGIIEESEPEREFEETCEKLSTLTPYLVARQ
Polio RdRp inh: inhibitors of poliovirus RNA polymerase binding and polymerization | AID 588519 | poliovirus polymerase elongation, fluorescence polarization; active compounds read low | % elongation, % (compound at 16.7 µg/mL) | 0.66% of 150,000 active; in the data active means % elongation below about 90%
MenB inh: Mtb MenB enzyme inhibition; MenB enzyme assay, absorbance read-out; inhibition, % (no concentration beside the values); 0.43% of 100,000 active; in the data active means inhibition above about 21%, passing the limit was not always enough
Hits are given with their value; - = inactive; . = no result given. Compounds with a hit are over-represented: about 1.4% of the library has one in this group of screens.

SMILES	Mtb MbtI inh	Polio RdRp inh	MenB inh
NC(=O)CN1C(=O)C(O)(CC(=O)/C=C\c2ccccc2)c2ccccc21 (stereo not drawn)	-	-	43
CCOC(=O)c1cc(-c2cccc(C(F)(F)F)c2)n[nH]1	-	-	-
CN(CC(=O)NN1C(=O)NC2(CCCCC2)C1=O)Cc1ccc(Cl)cc1	-	-	-
CCN(CC)Cn1c(=S)oc2ccccc21	-	-	-
N#Cc1c(NC(=O)/C=C\C(=O)O)sc2c1CCCC2	-	-	-
CCC(C)N=Cc1c(O)n(-c2ccccc2)c(=O)[nH]c1=O (stereo not drawn)	102	-	-
COC(=O)C1=C(C)NC2=C(C(=O)CC(c3ccco3)C2)C1c1cccc(OC)c1 (stereo not drawn)	-	-	-
Nc1cccc(C2=NCCN2)c1	.	-	-
CC(=O)NC(C(=O)Nc1nc(-c2ccc(C)s2)cs1)C(C)C (stereo not drawn)	-	-	-
CCCCc1ccc(N2C(=O)C=CC2=O)cc1	97.6	-	.
O=C1C=CC(=O)N1CC1CCCO1 (stereo not drawn)	62	-	.
CCc1ccc(NC(=O)Nc2ccc3c(c2)N(C)C(=O)c2ccccc2S3)cc1	-	-	-
COc1ccc(NC(=O)CSc2nnc(N)s2)cc1	.	-	.
O=C(Nc1ccc(Cl)c(-c2nc3cc(Cl)ccc3o2)c1)c1cc2ccccc2o1	.	-	.
CC(C)(C)C(=O)NC1CCN(S(C)(=O)=O)CC1	-	-	31
Cc1sc2c(c1C)CSC(C(=O)NCCc1ccccc1)=C2	-	-	-
COc1ccc(-c2c[n+](=O)c3c(n2[O-])CCC3)cc1	-	-	-
CC12C=CC(CO)(O1)C1C(=O)N(c3ccc(Br)cc3)C(=O)C12 (stereo not drawn)	101	-	-
CC(C)OC(=O)c1ccc(-n2cccn2)cc1	-	-	-
O=C(Nc1ccc(-c2nc3cc(Cl)ccc3o2)cc1)c1cc2ccccc2o1	.	49	.
Cc1c(N=Cc2cc(Br)cc(Br)c2O)cccc1C(=O)O	-	88	-
Nc1ccc2c(c1)C(=O)N(CC1CCCO1)C2=O (stereo not drawn)	-	-	-
CC(C)(C)C(=O)Nc1cccc(C(=O)O)c1	-	-	-
CCN(C(=O)c1ccc(-n2cnnn2)cc1)C12CC3CC(CC(C3)C1)C2	-	-	-
FC(F)(F)c1n[nH]c(=S)n1/N=C/c1c[nH]c2ccccc12	.	-	-
SMILES	Mtb MbtI inh	Polio RdRp inh	MenB inh
CN(CC(=O)Nc1ccc(F)cc1)C(=O)CSc1nnc2n1CCCCC2	-	-	-
CC1CC(C)CN(S(=O)(=O)c2ccc(NC(=O)C(C)N3C(=O)C4CC=CCC4C3=O)cc2)C1 (stereo not drawn)	-	-	-
O=c1c(/C=N/N2CCOCC2)c(-c2ccccc2)[nH]n1-c1nc2ccccc2s1	-	-	-
CCc1ccc(CCC(=O)Nc2cccc(NC(=O)CCc3ccc(CC)o3)c2)o1	-	-	-
O=C(CSc1n[nH]c(Cc2ccccc2)n1)NC1CCCCC1	-	-	-
Cc1[nH]c2cccc(C(=O)O)c2c1C	-	-	-
Cc1ccc(Cc2c[nH]c(=S)s2)cc1	89.8	-	-
Cc1nc(Cc2nnc(SCc3cn4cccc(C)c4n3)o2)cs1	-	-	-
COc1ccc(CCN2C(=O)C=CC2=O)cc1	93.0	-	.
O=C(O)C1C2C=CC(O2)C1C(=O)Nc1ccc(S(=O)(=O)NCCc2ccccc2)cc1 (stereo not drawn)	-	-	-
COc1ccc(C2(CNC(=O)c3ccco3)CCOCC2)cc1	.	78.0	-
CN(C)C1(CNCc2nc3ccccc3c(=O)[nH]2)CCCCC1	-	-	-
CCn1c(-c2cc(OC)ccc2OC)cs/c1=N\N=C\c1ccc(O)c(OC)c1	-	-	-
O=C(Nc1ccccc1F)Oc1ccccc1F	-	-	-
CCn1cnc2c(=O)oc3ccc(S(=O)(=O)Nc4ccc(OC)cc4)cc3c21	.	-	.
COc1ccccc1NC(=O)CSc1nnc(N)s1	.	83	.
CC(C)C(C)(C#N)NC(=O)CSc1nc2ccccc2c(=O)n1C1CCCC1 (stereo not drawn)	-	-	-
CC(=O)Nc1cccc(N2C(=O)C=CC2=O)c1	95.5	-	-
CCn1c(SCC(=O)Nc2ccccc2SCC(N)=O)n[nH]c1=O	-	-	-
CCC(NC(=O)Nc1cc(Cl)c(OC)cc1OC)c1c(-n2cccc2)sc2c1CCN(C)C2 (stereo not drawn)	-	-	-
CCOc1ccccc1NC(=O)C(C)Sc1ccccc1 (stereo not drawn)	-	-	-
Cc1[nH]c2ccc(C(=O)Oc3ccc4c(c3)OCO4)cc2c1C	-	-	-
COc1ccc(-c2nn[nH]n2)cc1OC	-	.	.
O=C1C=CC(=O)N1c1cccc(Cl)c1	100.5	-	-
CCOC(=O)c1c(P(=O)(N2CCOCC2)N2CCOCC2)noc1N	-	-	41
SMILES	Mtb MbtI inh	Polio RdRp inh	MenB inh
Nc1ncn(C2O[C@H](CO)[C@H](O)[C@@H]2O)c(=O)n1 (stereo partly drawn)	-	-	-
CCOC(=O)N=c1oc2cc(Cl)c(Cl)cc2o1	96	-	-
O=C1NNC(=S)C1C1CC1 (stereo not drawn)	83	-	-
COc1ccc(C=C2C(=O)NC(=S)NC2=O)cc1	96.9	-	-
Oc1ccccc1C(=S)N1CCN(C(=S)c2ccccc2O)CC1	94	-	-
Oc1ccccc1OCc1nc2ccccc2s1	52	-	.
COc1ccc(NC(=O)c2c(NCc3ccc(N(C)C)cc3)sc3c2CCC3)cc1	.	86	.
CC(C)CC(=O)NCc1ccc2c(c1)OCO2	.	-	-
O=C(NCCc1ccccc1)C1CCN(C(=O)c2ccco2)CC1	-	-	-
CN1C(=O)c2ccccc2C1O (stereo not drawn)	-	-	-
CCC(CC)NC(=O)Cc1ccc(Cl)cc1	.	-	-
CCCCn1c(SCC(N)=O)nc2cc(S(N)(=O)=O)ccc21	-	-	-
Cc1ccc(CN(C)C(=O)Cc2ccc3c(c2)OCCO3)o1	-	-	-
CCOc1ccc(-n2c(N)c(C(=O)N3CCN(C)CC3)sc2=S)cc1	-	-	-
Nc1cc(C(F)(F)F)ccc1-n1cncn1	-	-	.
CCCn1c(=O)c2ccccc2n2c(SCC(=O)NC(C)(C)C)nnc12	-	-	-
O=C(O)c1c(CN2CCN(c3ccccc3)CC2)c(O)c2ccccc2c1O	-	86	-
CN1C(=O)/C(=c2/[nH][nH]c(=O)/c2=C\C=C\c2ccccc2)C(=O)c2ccccc21	.	84	-
O=c1[nH]c2ccccc2nc1NC(=S)Nc1ccccc1	.	-	-
Cc1ccc(C(c2nnnn2C(C)(C)C)N2CCC(C)CC2)cc1 (stereo not drawn)	-	-	-
C=C(C)CN(CC)c1nc(N)c2c(N)nc3c(c2c1C#N)CC(=O)N3C12CC3CC(CC(C3)C1)C2	-	-	-
COC(=O)c1cnn2c1NCN(Cc1ccccc1)C2	-	-	-
Cc1ccc(O)c(-c2cc(C(F)(F)F)no2)c1	.	-	-
O=C(COC(=O)CSc1n[nH]c(-c2ccccc2)n1)NC1CCCCC1	.	84	-
Nn1c(SCCCSc2nnc(-c3ccco3)n2N)nnc1-c1ccco1	-	-	-
SMILES	Mtb MbtI inh	Polio RdRp inh	MenB inh
CC(OC(=O)COc1ccc(-c2ccccc2)cc1)C(N)=O (stereo not drawn)	-	-	-
CN(C)CCCNCc1cccn1C	-	85	-
CCn1c(C(C)Oc2ccc(Cl)cc2)n[nH]c1=S (stereo not drawn)	89	-	-
O=C(COc1ccc(-c2nnco2)cc1)NCCC1=CCCCC1	-	-	-
CC1(C)C(=O)N(c2cccc(Cl)c2)C(=O)C1(C)C	-	-	-
Cc1ccc2nc(-c3cccs3)c(Nc3ccc4c(c3)OCCO4)n2c1	.	-	.
COC(=O)c1ccc(CSc2ccc(S(=O)(=O)N3CCCC3)cn2)o1	-	-	-
